Over roughly 110,000 compounds, “z-score” has its median near -0.1; the highest 2% begin near 2. The sample as a whole holds a higher share of the highest values than the screen did. Calls of active or inactive are those of the source.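 The calls were made as follows: active = z-score in the third read window above 3 or below -3; inactive = the rest.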

Metabotropic glutamate receptor 8 (Rattus norvegicus), sequence (P70579 whole entry, looked up): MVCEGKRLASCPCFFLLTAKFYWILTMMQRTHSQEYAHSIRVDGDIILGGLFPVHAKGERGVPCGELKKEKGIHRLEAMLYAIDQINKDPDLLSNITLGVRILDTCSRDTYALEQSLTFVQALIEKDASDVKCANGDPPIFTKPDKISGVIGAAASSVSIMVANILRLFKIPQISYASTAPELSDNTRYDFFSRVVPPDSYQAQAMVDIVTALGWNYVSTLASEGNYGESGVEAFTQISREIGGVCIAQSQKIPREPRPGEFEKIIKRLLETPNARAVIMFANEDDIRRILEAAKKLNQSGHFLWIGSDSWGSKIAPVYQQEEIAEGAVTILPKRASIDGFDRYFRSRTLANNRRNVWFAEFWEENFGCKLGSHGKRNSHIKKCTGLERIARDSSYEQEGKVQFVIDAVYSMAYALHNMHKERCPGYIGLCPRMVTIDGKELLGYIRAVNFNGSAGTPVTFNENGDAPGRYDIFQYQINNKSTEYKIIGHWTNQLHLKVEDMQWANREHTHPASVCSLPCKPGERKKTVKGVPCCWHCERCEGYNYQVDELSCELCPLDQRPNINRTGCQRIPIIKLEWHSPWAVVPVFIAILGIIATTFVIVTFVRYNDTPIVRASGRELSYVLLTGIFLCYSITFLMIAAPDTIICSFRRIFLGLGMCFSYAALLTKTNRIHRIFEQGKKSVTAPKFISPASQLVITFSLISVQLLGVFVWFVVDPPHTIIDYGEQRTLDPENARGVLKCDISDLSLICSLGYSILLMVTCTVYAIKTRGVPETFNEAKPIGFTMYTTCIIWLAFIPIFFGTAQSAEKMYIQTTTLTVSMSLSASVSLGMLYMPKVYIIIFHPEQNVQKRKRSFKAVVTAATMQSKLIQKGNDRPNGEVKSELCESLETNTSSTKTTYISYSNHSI

This experiment concerns the target Metabotropic glutamate receptor 8 (Rattus norvegicus) (UniProt P70579). Description: rat mGluR8 modulators via GIRK flux, primary screen, cell-based, thallium flux, HTS (AID 488969). The following applies: HEK293 rat mGluR8, GIRK (G protein-gated inwardly rectifying potassium channel) thallium flux, FluoZin2; at 10 µM; stronger effect = higher value; submaximal glutamate (EC20) added with thallium.
The compound `Cc1ccc2c(c1)N(C(=O)c1ccco1)C(C)(C)c1ssc(=S)c1-2` showed a z-score of -0.788.
With `O=C(CC(=O)c1ccccc1)Nc1ccc2c(c1)OCCO2`, the z-score was -0.987.
The compound `CCc1c(-c2n[nH]c(=S)n2Cc2ccccc2)csc1C` displayed a z-score of 2.88.
As for `Cc1ccc(S(=O)(=O)c2c(C)cc(C)nc2Cl)c(C)c1`, the figure is 4.41 (active); as for `O=C(OCc1ccccc1)C1CCCN1C(=O)c1cccs1` (configuration not stated), -0.219; as for `Cn1cnnc1SC(C(=O)Nc1ccc(F)cc1)c1ccccc1` (configuration not stated), -0.0653.
As for `O=C(NNC(=O)c1cccnc1SCc1cccc([N+](=O)[O-])c1)c1ccccn1`, the figure is 3.29 (active).
As for `O=C(Nc1ccc(Br)cc1F)c1ccc2c(c1)N(Cc1ccccc1)C(=O)CS2=O` (configuration not stated), the figure is 1.3; as for `Cc1occc1C(=O)N=Nc1c(O)[nH]c2ccc(Br)cc12`, -0.135; as for `CC(C)[C@H](NC(=O)NCCc1ccc(Cl)cc1)C(=O)O`, 0.54.
As to `CCN(CC)S(=O)(=O)c1ccc2nnn(OCC(=O)Nc3cccc(C#N)c3)c2c1`, the z-score was -0.793.
As for `O=C(O)C1C2C=CC(C3CC23)C1C(=O)NCCc1ccccc1` (configuration not stated), the figure is 0.335; as for `C=CCN1C(=O)/C(=C2/Sc3ccccc3N2C)SC1=Nc1c(C)n[nH]c1C`, 3.97 (active); as for `COC(=O)c1cccc(NC(=O)NC23CC4CC(CC(C4)C2)C3)c1`, -0.16.
Regarding `Cc1ccc(S(=O)(=O)N2CCN(c3cc4c(cc3[N+](=O)[O-])n(C)c(=O)n4C)CC2)cc1`, the z-score was -0.078.
As for `c1cc2c3c(cccc3c1)C(N1CCCCCC1)=N2`, the figure is 0.822; as for `CCOc1ccc(NC(=O)CC2C(=O)N(C)C(=S)N2CCCc2ccccc2)cc1` (configuration not stated), 0.36; as for `CCN(CC)CCC(=O)Nc1ccc2c(c1)N(C(=O)CN(CC)CC)c1ccccc1CC2`, -0.214.
As for `O=C(Nc1cccc(-c2nnc(-c3ccccc3)o2)c1)C1CCCCC1`, the figure is -0.0325; as for `O=C(COC(=O)Cc1cccc2ccccc12)Nc1ccccc1-c1ccccc1`, -0.174; as for `CS(=O)(=O)N1CCN(C/C=C/c2ccccc2)CC1`, -0.0638.
To `Cc1onc(-c2ccccc2)c1C(=O)NC(=S)Nc1sc2c(c1C#N)CCCC2` belongs 4.1 (active); to `O=C(COC(=O)Cn1cnc2ccccc2c1=O)Nc1ccc(Cl)c(C(F)(F)F)c1`, -0.01; to `N#CCCN(Cc1ccccc1)C(=S)NC(=O)c1ccccc1`, 2.39.
In turn, `O=C(CSCCO)Nc1cccc([N+](=O)[O-])c1` had a z-score of -1.53.
To `CCOC(=O)C1C(=O)OC2(CCCCC2)C1C(=O)OCC` (configuration not stated) belongs 0.124; to `CC(=O)Nc1ccc2nc(C)n(Cc3ccc(Cl)cc3)c(=O)c2c1`, -0.376; to `COc1ccc(C(=O)NC(=S)NC(C)C)cc1Br`, 1.79.
To `CCC(CC)C(=O)N1CCN(Cc2ccc3c(c2)OCO3)CC1` belongs -0.17; to `CCCCn1c(-c2csc(C(C)C)c2)n[nH]c1=S`, 6.36 (active).
Compound `CNC(=S)N(Cc1ccc(OC)cc1)C1CC(=O)N(c2ccc(C(=O)OC)cc2)C1=O` (configuration not stated) displayed a z-score of -0.228.
As for `CC(=O)Nc1ccc(Oc2ncccn2)cc1`, the figure is 7.84 (active); as for `COc1ccc(-c2noc(CCC(=O)Nc3cc(Cl)c(OC)cc3OC)n2)cc1`, -0.134.
As for `Cc1ccccc1-n1c(O)c(/C=N/N2CCCCC2c2cccnc2)c(=O)[nH]c1=O` (configuration not stated), the figure is -0.187; as for `CN(C)CCn1c(=S)[nH]c2ccccc2c1=O`, -0.191.
In turn, `CC(C)OC(=O)CSc1nc2ncccc2[nH]1` showed a z-score of -0.0946.
The compound `CCOc1ccc(-c2nnn(CC(=O)NCc3ccco3)n2)cc1` gave a z-score of 0.0502.
As for `C=CCCC(=O)Nc1nc(C)c(-c2csc(Nc3ccc(Cl)cc3Cl)n2)s1`, the figure is -0.203.
As for `O=C(Nc1cc(Cl)ccc1Oc1ccccc1)c1ccccc1F`, the figure is 3.37 (active).
Regarding `Cc1ccc(NC(=S)N/N=C/c2ccc(OCCC(C)C)cc2)c(C)c1`, the z-score came out at 0.599.
On to `Cc1c([N+](=O)[O-])cc(C(=O)Oc2ccc(Br)cc2C(=S)N2CCCCC2)cc1[N+](=O)[O-]`, for which the z-score was 3.58 (active).
Regarding `C/C(=N\NC(=O)c1ccncc1)C12CC3CC(CC(C3)C1)C2`, the z-score came out at -0.319.
Consider `CCOC(=O)Cc1cc(-c2ccc(O)cc2)nc2ccc3ccccc3c12`, for which the z-score was 0.0725.
As for `CCCn1nnc(NC(=O)COc2cc(C)ccc2C(C)C)n1`, the figure is 2.14; as for `Cc1cc(C)nc(SC2CCOC2=O)n1` (configuration not stated), -0.0163; as for `CC(C)c1ccc(S(=O)(=O)c2nnn3c2nc(N2CCCCC2)c2ccccc23)cc1`, -0.645.
As for `COC(=O)c1ccccc1NC(=O)CN(C)S(=O)(=O)c1ccc(OC)cc1`, the figure is 0.195.
Consider `c1ccc(COc2ccc(OCCCCN3CCCCC3)cc2)cc1`, for which the z-score is 2.79.
To `O=C(CSCc1cnn(-c2ccccc2)c1-n1cccc1)NCc1ccc2c(c1)OCO2` belongs 0.533; to `CC(C1CC1)N(C(=O)NC1CCS(=O)(=O)C1)c1ccccc1` (configuration not stated), -0.27; to `CCCC(=O)NC(=S)Nc1ccccc1C(F)(F)F`, 0.25.
As for `CC(O)CN(C)CC/C=C1/c2ccccc2CSc2ccccc21` (configuration not stated), the figure is 0.694.
As for `NC(=S)N/N=C/c1ccc(-c2cc(Cl)ccc2Cl)o1`, the figure is 2.21; as for `Cn1ccnc1SCC(=O)Nc1ccc2nc(SCC(=O)NC3CC3)sc2c1`, -0.00819.
Take `CCCc1ccc(OCC(O)CN2CCN(c3ccccc3)CC2)cc1` (configuration not stated): the z-score was found to be -0.0136.
As for `CC1CCCCN1S(=O)(=O)c1ccc(NC(=O)c2cccs2)cc1` (configuration not stated), the figure is -0.377; as for `O=C(NN1CCOCC1)c1cc(-c2ccccc2)nc2ccccc12`, -0.494; as for `CCCn1nnnc1NC(=O)c1cc(Cl)ccc1Cl`, 0.462.
To `CN(C(=S)NC(=O)c1ccccc1Br)C1CCCCC1` belongs 3.51 (active); to `Cc1cc(C)cc(NC(=O)CSc2nc3[nH]ncc3c(=O)[nH]2)c1`, -0.54; to `Cc1ccccc1-c1n[nH]c(=S)o1`, 0.676.
As for `C=CCn1c(SCC(=O)NCCc2ccccc2)nnc1C(C)NC(=O)c1cccs1` (configuration not stated), the figure is 0.0814; as for `CCCn1nnc(NC(=O)c2sc3ccccc3c2Cl)n1`, 0.0281.
Consider `COC(=O)c1c(N)c(C#N)c(C)n1-c1ccccc1`, for which the z-score was found to be -0.272.
With `O=S(=O)(Cc1ccccc1)N1CCCC(c2nc(-c3ccc(F)cc3)no2)C1` (configuration not stated), the z-score stood at -0.449.
With `COc1ccc2cc(C(=O)Nc3ccccc3)sc(=O)c2c1OC`, the z-score is 4.25 (active).
To `COc1ccc(C(=O)NN2C(=O)C3CCC(C)(C2=O)C3(C)C)cc1` (configuration not stated) belongs -0.0665; to `COc1ccc(N(CC(=O)NCCC2=CCCCC2)S(C)(=O)=O)cc1OC`, 0.274.
`COc1ccc(N2CCN(C(=O)CCCn3c(=S)[nH]c4cc5c(cc4c3=O)OCO5)CC2)cc1`: the z-score is -0.487.
`O=S(=O)(Nc1ccc2c(c1)OCCO2)c1ccc(F)cc1`: the z-score was -0.102.
In turn, `CCN(CC)CCN(Cc1cc2cc(C)ccc2[nH]c1=O)C(=S)NCc1ccco1` came in with a z-score of 0.381.
As for `O=C(Nc1cccnc1)C(Cc1ccccc1)n1cccc1` (configuration not stated), the figure is 0.0231.
To `Cc1ccc2cccc(NC(=S)NC(=O)c3ccnn3C)c2n1` belongs 2.25; to `Cc1ccc(OCCCN(C)C)c(Br)c1`, 1.17.
As for `COc1ccccc1Nc1nnc(SCC(=O)NC(=O)Nc2ccc3c(c2)OCCO3)s1`, the figure is -0.138; as for `COc1ccc(C2c3c(ccc4ccccc34)Oc3ncn4nc(Cc5ccc(OC)c(OC)c5)nc4c32)cc1` (configuration not stated), -0.169; as for `CCN(CC)CCCNC(=O)c1cc(-c2cccc(Cl)c2)on1`, 2.64.
The compound `CCOC(=O)CC(=O)CSc1nc2c(cc1C#N)CCCCC2` yielded a z-score of 1.09.
As for `Cc1ccc(C)c(NC(=S)NNC(=O)c2ccc(Br)o2)c1`, the figure is 0.537; as for `Cc1csc(NC(=O)C2CCCN(S(=O)(=O)c3cnc[nH]3)C2)n1` (configuration not stated), 0.36; as for `CCCCn1c(O)c(N=NC(=O)Cn2c(C(F)(F)F)nc3ccccc32)c2ccccc21`, 0.194.
To `Cc1cc(NC(=O)CSc2nnc(-c3cccnc3)n2C)no1` belongs 0.0216.
`Cc1ccc(S(=O)(=O)N(C)/C(=N/S(=O)(=O)c2ccccc2)c2ccccc2)cc1`: the z-score was -0.162.
To `CCCC(=O)OCC(=O)Nc1ccccc1Sc1ccccc1` belongs -0.604; to `COc1cc2nc(CN3C(=O)c4ccccc4C3=O)oc(=O)c2cc1OC`, -0.733.
As for `CC1=NN(C(=O)COc2ccc(C)c(C)c2)C(O)(c2ccc(Cl)cc2)C1` (configuration not stated), the figure is -0.32; as for `CCN(CC)C(=O)N1c2ccccc2C=Cc2ccccc21`, -0.214.
As for `C#CCn1c(S(=O)(=O)Cc2ccc(C)cc2)nc(-c2ccccc2)c1-c1ccccc1`, the figure is -0.259; as for `COCc1nnc(NC(=O)c2ccc(S(=O)(=O)N3CCCCCC3)cc2)o1`, -0.164; as for `COc1ccc(N2CCN(CC(=O)Nc3ccc(-n4cnnn4)cc3)CC2)cc1`, 1.05.
The compound `CCSc1nc2cc(C(=O)OC)ccc2c(=O)n1CC` showed a z-score of 0.836.
To `N#Cc1c(NC(=S)NC(=O)c2ccccc2)sc2c1CCCC2` belongs 0.0146.
As for `CC(=O)c1cnn(-c2nc3c(C)cccc3s2)c1C`, the figure is -0.111; as for `CCOC(=O)N1CCC(NC(=O)c2cnn3c2NC(c2ccco2)CC3C(F)(F)F)CC1` (configuration not stated), 4.33 (active); as for `S=C(NC12CC3CC(CC(C3)C1)C2)N1CCCC1`, -0.0857.
As for `O=C(NCC1CCCO1)c1ccc(CS(=O)(=O)c2c(Cl)cccc2Cl)o1` (configuration not stated), the figure is -0.0453; as for `CC(C)NC(=S)N/N=C/c1ccc(N2CCOCC2)cc1`, 0.522.
For `O=C(CSCC(=O)N1CCOCC1)Nc1nc(-c2ccc3c(c2)OCO3)cs1`, the z-score was 2.
Compound `Cc1ccc2nc(SC(C(=O)Nc3ccc(F)cc3)c3ccccc3)[nH]c2c1` (configuration not stated) yielded a z-score of -0.117.
Turning to `Cc1nn(-c2ccc(C(=O)O)cc2)c(C)c1Oc1ccccc1O`, the z-score is -0.318.
As for `CC(=O)Oc1ccc(-c2cccc(C(=O)O)c2)cc1`, the figure is -0.607; as for `O=C(NN=C1c2ccccc2-c2ccccc21)c1cccc(Br)c1`, 4.19 (active); as for `C[N+](C)(C)CCNC(=O)c1c(O)c2c([nH]c1=O)CCCC2`, 0.798.
As for `CC1CC(C)(C)NC(=S)N1CC(=O)N(C)Cc1ccccc1` (configuration not stated), the z-score is -0.189.
As for `CC1=CC(C)(C)n2c(O)c(N=NC(N)=S)c3cccc1c32`, the figure is 2.69.
As for `CCOC(=O)CN1C(=O)C(C)(C)Oc2ccc(C(=O)NC(C)(C)CC)cc21`, the figure is 0.0354; as for `c1cc2c3c(cccc3c1)C(N1CCN(C3=Nc4cccc5cccc3c45)CC1)=N2`, -0.0313.
As to `CCOC(=O)N1CCN(c2c(F)cc3[nH]c(=S)[nH]c3c2Br)CC1`, the z-score was 6.26 (active).
As for `Cc1ccc(-c2cc(C(=O)NCc3cnn(C)c3C)c3cc(Br)ccc3n2)cc1`, the figure is -0.453; as for `CC1=C(C(=O)OCC2CCCO2)C(c2ccc(C)o2)C2=C(CC(c3ccc(N(C)C)cc3)CC2=O)N1` (configuration not stated), -0.22; as for `CCn1c(COc2ccccc2)nnc1SCc1ccc(C#N)cc1`, -0.725.
To `CCOC(=O)c1ccc(Nc2ncnc3ccc(C)cc23)cc1` belongs -0.372.

The record behind these values is PubChem BioAssay AID488969 (Vanderbilt High Throughput Screening Facility, 2010).
